Assay outcomes (PubChem)
Pf growth 48h: P. falciparum growth inhibition at 48 hours (one generation). actives 5.9% (n = 310,000). AID 504832. Potency, µM (top dose mostly 28.7 µM), hits mostly inhibitors. P. falciparum luciferase growth in erythrocytes, 48 h
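Growth was read as firefly luciferase luminescence after a 48 h, 37 C, 5% CO2 exposure of compounds to reporter-bearing P. falciparum cultures (0.1% parasitemia, 2% hematocrit final) in Albumax-supplemented RPMI 1640.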
CHX counter: affects cycloheximide protein synthesis inhibition readout, counter-screen; actives 12% (n = 300,000); max response, %; cell reporter, cycloheximide protein synthesis inhibition counterscreen; in the data active = max response mostly above about 13%, no sharp cut-off; inactive = mostly below about 14%; also: read at 38.3 µM for the half of the compounds with a filed dose
Pf growth 96h: P. falciparum growth inhibition at 96 hour, primary screen for plastid delayed-death inhibitors; P. falciparum luciferase reporter growth, 96 h; Potency, µM (titrated, usually from 28.7 µM), hits mostly inhibitors; actives 6.9% (n = 320,000); AID 504834
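Cell-based qHTS: luciferase-tagged P. falciparum in erythrocytes (2% hematocrit, 0.05% parasitemia final) incubated with compounds for 96 hours, 37 C, 5% CO2; luciferase detection reagent then added and luminescence measured.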
HCV inh: inhibitors of hepatitis C virus infection. Huh7.5.1 HCVcc-Cre infection, luciferase reporter, 44 h. Potency, µM (top dose mostly 41.8 µM), usual class: inhibitors. actives 3.4% (n = 340,000)
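Cells seeded at 1,000/well and cultured 4 h, then compounds added followed by HCVcc-Cre virus (~0.5 moi). After 44 h further culture, luciferase substrate was added, plates held 15 min at room temperature, and luminescence read for 15 sec.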
HCMV antiviral: inhibitors of human cytomegalovirus | actives 4.5% (n = 410,000) | activity change, negative = inhibition, % at 57.5 µM | HFF cells, HCMV-luciferase reporter, 72 h; stronger effect = lower value; in the data active = activity change below about -60%; inconclusive = no clear call, values can overlap the other calls; inactive = above about -39%
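Screen run at 2 compound doses on HFFs infected with reporter HCMV, MOI 1 PFU/cell. Luciferase activity from cell lysates at 72 h post infection gave inhibition relative to buffer-only and Salinomycin wells.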
Shiga inhibitor: blocks Shiga toxin action in Vero cells; actives 9.2% (n = 290,000); Vero cells, Shiga toxin protein synthesis inhibition reporter; inhibition, % at 38.7 µM; AID 2315; in the data active = inhibition mostly above about 28%, no sharp cut-off; inactive = mostly below about 43%
Hits are given with their value; i = inactive; ? = inconclusive; nt = no result shown. An excerpt weighted towards active compounds, which were near 21% of everything screened. Unless noted, calls follow the shape of the dose curve; as a rule, active = well fitted inhibition curve with a large enough effect; inconclusive = small, poorly fitted or top-dose-only effect, or another doubt; inactive = no such curve, though single readings can be large or run the other way.

SMILES	Pf growth 48h	CHX counter	Pf growth 96h	HCV inh	HCMV antiviral	Shiga inhibitor
O=C(NN=C(Cc1ccccc1)Cc1ccccc1)c1ccccc1F	i	37.5	i	i	?	90.7
CC1(C)Oc2ccc3ccc(=O)oc3c2C[C@H]1O[C@@H]1O[C@H](CO)[C@@H](O)[C@H](O)[C@H]1O	nt	nt	nt	i	i	nt
CCOc1cc(C2c3c(oc4ccccc4c3=O)C(=O)N2Cc2ccccc2Cl)ccc1O (centres undefined)	nt	nt	nt	nt	i	nt
CCN(CC)Cc1c(O)ccc2cc(-c3nc4ccccc4n3C)c(=O)oc12	i	11	i	i	i	i
Cc1cc(C)nc(-n2ncc3c2CC(c2cccc(Cl)c2)CC3=O)n1 (centres undefined)	?	i	4.15µM	i	-89.3	i
Cc1c(/C(O)=C2/C(=O)C(=O)N(CCN(C)C)C2c2ccc(C(C)C)cc2)cnn1-c1ccccc1 (centres undefined)	i	i	i	i	i	i
COc1ccc(C(=O)/C=C/Nc2cc(C)on2)cc1	nt	47.1	i	?	i	64.7
CCOc1cc(CNc2ccc3cn[nH]c3c2)ccc1OC	nt	i	13µM	?	i	i
O=C(Nc1ccc2c(c1)OCCO2)c1cc(-c2ccccn2)nc2ccc(Br)cc12	i	i	?	i	-94	i
O=C(CCS(=O)(=O)c1cc(Br)cc2c1N(C(=O)C1CC1)CC2)Nc1ccc(F)cc1	nt	nt	nt	nt	i	nt
CC(C)(O)CCC(C)(C)O	i	nt	i	i	i	nt
